Hits are enriched below; roughly 1.4% of the tested compounds scored in any of these assays.
Bcl-xL primary: Bcl-xL (human) inhibition | Q07817 | actives 0.7% (n = 320,000) | inhibition, % at 10.9 µM | GST-Bcl-xL / FITC-Bim BH3 peptide fluorescence polarization;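 active = inhibition above the mean of all tested compounds plus 3 SD, cutoff set per campaign, cut at about 30% in these data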;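 note: inhibitors lower millipolarization by displacing the labeled peptide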
Target sequence (Q07817 whole entry, looked up): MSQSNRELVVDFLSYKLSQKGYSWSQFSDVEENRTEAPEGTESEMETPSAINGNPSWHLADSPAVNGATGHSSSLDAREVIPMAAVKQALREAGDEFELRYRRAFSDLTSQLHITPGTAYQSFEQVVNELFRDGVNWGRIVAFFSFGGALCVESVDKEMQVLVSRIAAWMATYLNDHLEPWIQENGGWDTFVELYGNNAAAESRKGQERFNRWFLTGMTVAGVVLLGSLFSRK
E coli Lon inh: inhibits E. coli Lon protease; P0A9M0; purified E. coli Lon protease, fluorescence polarization; inhibition, % at 7.94 µM; actives 0.42% (n = 360,000); in the data active = inhibition above about 13%, passing the limit was not always enough
MEX-5 binding: C. elegans MEX-5 TCR-2 RNA binding activity; MEX-5/FITC-TCR2 RNA binding, fluorescence polarization; active compounds read low; activity score (negative = inhibition of binding), % at 10 µM; AID 1832; actives 0.38% (n = 300,000); Q9XUB2;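 active = inhibition past about -25% in most replicates, and total fluorescence under double the plate's negative control median, limit read from the data; inconclusive = replicates evenly split on the limit, or fluorescence at least double controls; inactive = too little inhibition in most replicates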
MCL1 BIM primary: inhibitors of human MCL1 binding to BIM-BH3 peptide; Q07820; GST-MCL1 / FITC-Bim-BH3 fluorescence polarization; inhibition, % at 10.9 µM; actives 0.68% (n = 320,000); AID 2057;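 active = inhibition above the mean inhibition of all tested compounds plus 3 SD, set per campaign, cut at about 40% in these data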;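 note: higher means more loss of mP so more displacement of Bim peptide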
Target sequence (Q07820 whole entry, looked up): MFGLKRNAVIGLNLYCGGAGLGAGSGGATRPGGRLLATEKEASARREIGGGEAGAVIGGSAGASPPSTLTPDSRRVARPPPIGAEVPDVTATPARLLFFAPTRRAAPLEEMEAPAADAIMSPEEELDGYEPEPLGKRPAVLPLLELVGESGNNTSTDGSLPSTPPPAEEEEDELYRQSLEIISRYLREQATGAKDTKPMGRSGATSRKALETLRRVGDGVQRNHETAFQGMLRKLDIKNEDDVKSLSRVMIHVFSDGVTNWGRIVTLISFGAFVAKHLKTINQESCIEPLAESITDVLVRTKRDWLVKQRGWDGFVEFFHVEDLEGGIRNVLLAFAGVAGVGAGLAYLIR
GLD-1 TGE inh: GLD-1-TGE RNA interaction inhibition (C. elegans). AID 2280. inhibition, % at 5.96 µM. actives 0.44% (n = 320,000). purified GLD-1 + fluorescein TGE RNA, fluorescence polarization;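 active = percent inhibition above a per-plate cutoff, the plate mean of test compounds plus 3 SD, cut at about 30% in these data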
BCLXL inh confirm: counter-screen for MCL1 inhibitors: confirmation of human Bcl-xL inhibitors | shares compounds with MCL1 BIM primary | GST-Bcl-xL / FITC-Bim BH3 peptide FP binding | inhibition, % at 10.9 µM | actives 54% (n = 1,700);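 active = inhibition above a cutoff equal to the mean inhibition of all tested compounds plus 3 SD, cut at about 30% in these data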
MCL1 inh confirm: MCL1-BIM-BH3 interaction inhibition, confirmation; shares compounds with MCL1 BIM primary; AID 2168; GST-MCL1 / FITC-Bim-BH3 fluorescence polarization; inhibition, % at 10.9 µM; actives 61% (n = 1,700);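 active = inhibition above the average of all tested compounds plus 3 SD, cut at about 40% in these data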
Each line names hits and unclear results; the compound was inactive in the other large screens (follow-up assays come after a bar, where shown).

O=C/C(=C\Nc1ccccn1)c1nc2ccccc2o1	MEX-5 binding -37
COc1cc(NC(=O)c2noc3c2CCC3)c(OC)cc1Cl	MCL1 BIM primary 49.5 | BCLXL inh confirm inactive | MCL1 inh confirm 52.7
CCCCC1=CC2=CC(=O)C(C)(OC(=O)CCC(=O)OC)C(=O)C2=CO1 (configuration not stated)	Bcl-xL primary 41.7, MEX-5 binding -26.9, MCL1 BIM primary 61.9, GLD-1 TGE inh 54.0 (no result: E coli Lon inh) | BCLXL inh confirm inactive | MCL1 inh confirm 50.5
N=c1c(C(=O)NC2CCCCC2)cc2c(=O)n3ccccc3nc2n1Cc1ccccc1	none
COc1ccccc1/C=C1\SC(=S)N(CCC(=O)NC2=NCCS2)C1=O	MEX-5 binding -63
O=[N+]([O-])c1cc(/C=N\Nc2nccs2)ccc1O	MEX-5 binding -100.3 (no result: Bcl-xL primary, E coli Lon inh, MCL1 BIM primary, GLD-1 TGE inh)
O=C(Nc1ccc2nc3ccccc3nc2c1)c1ccccc1	Bcl-xL primary 31.4
CC(=O)Nc1cccc(-c2ccnc3c2CC(C)(C(=O)NCc2ccc(N(C)C)cc2)O3)c1 (configuration not stated)	none (no result: Bcl-xL primary, MEX-5 binding, MCL1 BIM primary, GLD-1 TGE inh)
Cc1sc2ncnc(SCC(=O)N3CCCC(C(N)=O)C3)c2c1C (configuration not stated)	none
O=C(NCc1ccccn1)c1cccc(S(=O)(=O)Nc2ccccc2Cl)c1	none (no result: MEX-5 binding)
Nc1c(S(=O)(=O)O)cc(NC(=O)c2ccccc2)c2c1C(=O)c1ccccc1C2=O	Bcl-xL primary 72.0, MCL1 BIM primary 108.9, GLD-1 TGE inh 68.2
CNC(CC(C)C)C(=O)NC1C(=O)NC(CC(N)=O)C(=O)NC2C(=O)NC3C(=O)NC(C(=O)NC(C(=O)O)c4cc(O)cc(O)c4-c4cc3ccc4O)C(O)c3ccc(c(Cl)c3)Oc3cc2cc(c3OC2OC(CO)C(O)C(O)C2OC2CC(C)(N)C(O)C(C)O2)Oc2ccc(cc2Cl)C1O (configuration not stated)	none
CC(C)c1cccc(C(C)C)c1OC(=O)[C@H]1OC(c2ccc(Br)cc2)=C[C@@H]1c1ccc(Br)cc1	none (no result: MEX-5 binding)
Cn1cnc(S(=O)(=O)Nc2ccccc2N2CCOCC2)c1	none
O=[N+]([O-])c1ccccc1/C=N\Nc1nccs1	none
Oc1ccc(N=Nc2ccccc2-c2nn[nH]n2)c(O)c1	Bcl-xL primary 31, MEX-5 binding -35
N=c1c(C(=O)NC2CCCCC2)cc2c(=O)n3ccccc3nc2n1CCc1ccccc1	MEX-5 binding -26
Cn1cccc1CC(=O)N/N=C/c1cccc2ccccc12	Bcl-xL primary 46.2, GLD-1 TGE inh 36.1
CC(C)c1ccc(CNC(=O)C(=O)NCC2CCCO2)cc1 (configuration not stated)	none
CCOC(=O)Cn1c(=O)oc2cc(S(=O)(=O)NCc3ccccn3)ccc21	E coli Lon inh 26
Cc1ccc(Oc2ccc(S(=O)(=O)N3CCOCC3)cc2C(N)=O)c(-n2nc3ccccc3n2)c1	none
O=C(O)C1Nc2c(C(F)(F)F)ccc(Cl)c2C2C=CCC12 (configuration not stated)	Bcl-xL primary 38, MCL1 BIM primary 48
COc1cc2c(c(OC)c1OC)C(=O)CO2	none (no result: Bcl-xL primary, MEX-5 binding, MCL1 BIM primary, GLD-1 TGE inh)
CC(=O)N1c2ccc(S(=O)(=O)N3CCCC(C(=O)Nc4ccc(F)cc4)C3)cc2CC1C (configuration not stated)	Bcl-xL primary 73
O=CNCc1nc2ccccc2n1CCc1ccccc1	none
NC(=O)[C@@H]1[C@@H]2C(=O)N(c3ccc(F)cc3)C(=O)[C@@H]2[C@H]2C=Cc3ccccc3N21	Bcl-xL primary 34
COc1ccc(-c2[nH]ncc2CNC(C)CCn2cccn2)c(F)c1 (configuration not stated)	none
COc1ccc(CCN2CCC(Nc3nc4ccccc4n3Cc3ccc(F)cc3)CC2)cc1	none
CCC(NC(=S)NC1CCCCC1)c1ccc(C(C)C)cc1 (configuration not stated)	none (no result: Bcl-xL primary, MCL1 BIM primary, GLD-1 TGE inh)
Cc1ccc(C2NC(=O)c3c(sc4c3CCN(C)C4)N2)s1 (configuration not stated)	none
Cc1cccc(NC(=O)NNC(=O)c2sccc2-n2cccc2)c1	none
CNc1cccccc1=S	Bcl-xL primary 54.5, MCL1 BIM primary 78.2 | BCLXL inh confirm inactive | MCL1 inh confirm inactive
COc1cc(C(CCN2CCOCC2)c2c(OC)cc(OC)c3c(-c4ccccc4)cc(=O)oc23)cc(OC)c1OC (configuration not stated)	none (no result: Bcl-xL primary, MEX-5 binding, MCL1 BIM primary, GLD-1 TGE inh)
Cc1[nH][nH]c(=O)c1C(c1ccccc1[N+](=O)[O-])C(C#N)C#N (configuration not stated)	none
CNc1ccccc1	none (no result: MEX-5 binding)
CC1(C)CC(=O)C2=C(C1)OC(N)=C(C#N)C2c1ccc[nH]1 (configuration not stated)	Bcl-xL primary 33
COc1cc2c3nnc(-c4ccccc4)c-3cn(Cc3ccc(F)cc3)c2cc1OC	MEX-5 binding -34.4
COc1ccc2c(Cl)c(C(=O)N/N=C3\CCCC(=O)C3)sc2c1	Bcl-xL primary 40, GLD-1 TGE inh 129
C=CCN1C=C2C(=O)C(C)(OC(=O)c3ccco3)C(=O)C(C=C)=C2C=C1C1CC1 (configuration not stated)	Bcl-xL primary 32 (no result: E coli Lon inh)
C[C@H](O)[C@@H]1C(=O)N2CCc3ccc(-c4ccccc4)cc3[C@@H]2C[C@@H]1N(C)C(=S)Nc1ccc(F)cc1	none (no result: Bcl-xL primary, MEX-5 binding, MCL1 BIM primary, GLD-1 TGE inh)
Cc1ccc(NC(=O)Nc2c(C)[nH]c(=O)[nH]c2=O)cc1Cl	none
CC(C)(C)c1ccc(C(=O)NNC(=S)NCc2ccco2)cc1	none
CCCN1C(=O)/C(=C/c2ccc(C)o2)SC1=Nc1ccc(OCC)cc1	none
CCn1c(C)c(C2=CCN(S(=O)(=O)c3ccccc3)CC2)c2ccccc21	GLD-1 TGE inh 32
O=C(CSc1n[nH]c(=O)[nH]c1=O)Nc1ccc2c(c1)C(=O)c1ccccc1C2=O	Bcl-xL primary 34, MCL1 BIM primary 40
COCCN(C(=O)COC(=O)CCC1CCCCC1)c1c(N)n(Cc2ccccc2)c(=O)[nH]c1=O	none (no result: Bcl-xL primary, MEX-5 binding, MCL1 BIM primary, GLD-1 TGE inh)
Cc1cc2ccccc2n1CCNC(=O)C(C)Oc1ccccc1 (configuration not stated)	E coli Lon inh 24.5
CCCn1c(N)c(NCCN2CCOCC2)c(=O)[nH]c1=O	Bcl-xL primary 33, MEX-5 binding -31
O=C(CN1CCCC1)NN=C(c1ccccc1)c1ccccc1	none
CCN(CC)c1ccc(/C=C(\C#N)C(=O)NCc2ccccc2)cc1	none
Cc1ccc(Nc2c([N+](=O)[O-])ccc3nonc23)c(C)c1	Bcl-xL primary 46
CC(=O)NC12CC3CC(C1)CC(C(=O)OCC(=O)Nc1ncc(Cl)c(C)c1Cl)(C3)C2	Bcl-xL primary 37
COc1ccc(NC(=O)CSc2nc3c(c(-c4cccs4)c2C#N)CN(C)CC3)cc1OC	Bcl-xL primary 42.1
CCN(CC)c1ccc2cc(S(=O)(=O)c3ccc(C)cc3)c(=O)oc2c1	MEX-5 binding -77.4
N=c1c(C(=O)NCC2CCCO2)cc2c(=O)n3ccccc3nc2n1Cc1cccnc1 (configuration not stated)	Bcl-xL primary 37, MEX-5 binding -44
CCOc1cc2[nH]c(=S)n(CCOC)c(=O)c2cc1OCC	none
